{"source": "PubChem BioAssay (NCI)", "note": "About 79,000 compounds went through this panel and 15% of them were active in at least one assay; those are over-represented in the sample as a whole. A number with no mark means an inactive call. Cut-off read from the data, not from the text of the source: active = growth inhibition above about 70%; inactive = the rest. Where a SMILES comes first, the peptide text is derived from it. The star is where a group is joined. Boc = CC(C)(C)OC(=O)*"}
{"test": "NCI Yeast Anticancer Drug Screen. Data for the sgs1 mgt1 strain (AID 161);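 note: 0% = growth of cultures given vehicle only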", "details": "S. cerevisiae sgs1 mgt1 strain, at 50.0 µM, hits give high values", "procedure,_shortened": "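This yeast growth screen uses a strain with defined DNA-repair lesions; compound-treated growth is compared with vehicle-treated growth.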", "units": {"growth inhibition": "%"}}
{"smiles": "O=c1cc(-c2ccc(F)cc2)oc2ccccc12", "growth inhibition": -9.05}
{"smiles": "Nc1cccc2c1C(=O)c1cccc(Nc3ccc4c(c3)C(=O)c3ccccc3C4=O)c1C2=O", "growth inhibition": 5.55}
{"smiles": "COC(=O)c1ccccc1O", "growth inhibition": -7.9}
{"smiles": "COc1c2cc3c(cc2nc2occc12)OCO3", "growth inhibition": -9.3}
{"smiles": "O=S1CCCO1", "note": "(centres undefined)", "growth inhibition": -13.8}
{"smiles": "CCOC(=O)C(CC(C)C)NC(=O)C(Cc1ccccc1)NC(=O)CNC(=O)OC(C)(C)C", "note": "(stereo not drawn) (Boc-Gly-Phe-Leu-OEt; configuration not given here)", "growth inhibition": 9.45}
{"smiles": "O=C(/C(=C(/Br)I)c1ccccc1)c1ccccc1", "growth inhibition": 26.6}
{"smiles": "O=P(c1ccccc1)(c1ccccc1)N1CC1c1ccccc1", "note": "(centres undefined)", "growth inhibition": 3.2}
{"smiles": "CC(=O)NNC(=S)/N=C/c1c(C)[nH]n(-c2ccccc2)c1=O", "growth inhibition": -22.1}
{"smiles": "CCOC(=O)Nc1cc(Cl)c2ncn(C(=O)OCC)c2n1", "growth inhibition": 10.9}
{"smiles": "C#CCC1(C(=O)OCC)C(=O)c2ccccc2N(C)C1=O", "note": "(centres undefined)", "growth inhibition": 31.1}
{"smiles": "CC(=O)OCC1OC(OC(C)=O)C(NS(=O)(=O)c2ccc(C)cc2)C(OC(C)=O)C1OC(C)=O", "note": "(centres undefined)", "growth inhibition": 18.1}
{"smiles": "COc1cc(C2[C@H]3C(=O)N(c4ccc(Cc5ccc(N6C(=O)[C@@H]7ON(c8ccccc8)C(c8cc(OC)c(OC)c(OC)c8)[C@@H]7C6=O)cc5)cc4)C(=O)[C@H]3ON2c2ccccc2)cc(OC)c1OC", "note": "(some centres undefined)", "growth inhibition": 3.75}
{"smiles": "c1ccc(C2(c3ccccc3)c3ccccc3-c3ccccc32)cc1", "growth inhibition": 20.3}
